Assay outcomes (PubChem)
The entries come from a sample that favours hits as a whole.
G9a block: blocks human histone lysine methyltransferase G9a. Q96KQ7. G9a H3K9 monomethylation, AlphaScreen, 2 h. Potency, µM (doses to about 102 µM), actives largely listed as inhibitors. 8.8% of 350,000 active. AID 504332; also: nearly all actives have a fitted effect of over 75% in size
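AlphaScreen detection with an anti-monomethyl H3K9 antibody quantified product after a 2 h room-temperature reaction containing 500 nM biotinylated H3K9 peptide, 20 µM SAM and 20 nM enzyme, which had been preincubated 15 min with compound.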
ALOX12 inh: blocks human arachidonate 12S-lipoxygenase; Potency, µM (doses to about 108 µM), hits mostly inhibitors; AID 1671190; purified 12hLO, xylenol orange hydroperoxide absorbance; P18054; 1.1% of 580,000 active
Target sequence (P18054 whole entry, looked up): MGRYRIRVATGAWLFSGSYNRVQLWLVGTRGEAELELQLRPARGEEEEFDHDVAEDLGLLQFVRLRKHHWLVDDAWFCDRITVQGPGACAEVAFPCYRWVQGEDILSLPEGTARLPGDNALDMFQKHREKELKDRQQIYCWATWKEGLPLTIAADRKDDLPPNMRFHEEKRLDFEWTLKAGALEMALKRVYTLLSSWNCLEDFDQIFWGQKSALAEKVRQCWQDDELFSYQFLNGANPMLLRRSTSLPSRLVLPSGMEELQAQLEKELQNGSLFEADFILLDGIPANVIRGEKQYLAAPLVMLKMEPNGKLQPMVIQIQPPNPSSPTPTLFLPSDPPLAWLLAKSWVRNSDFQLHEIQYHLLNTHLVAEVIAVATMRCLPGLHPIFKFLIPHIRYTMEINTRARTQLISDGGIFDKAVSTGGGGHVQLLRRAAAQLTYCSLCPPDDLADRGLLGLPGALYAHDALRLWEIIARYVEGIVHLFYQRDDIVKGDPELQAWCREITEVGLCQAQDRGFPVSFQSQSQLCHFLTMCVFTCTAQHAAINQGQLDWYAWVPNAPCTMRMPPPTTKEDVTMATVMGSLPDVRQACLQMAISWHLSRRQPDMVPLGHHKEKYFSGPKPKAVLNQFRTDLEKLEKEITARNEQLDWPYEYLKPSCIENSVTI
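Hydroperoxide product was detected by ferrous iron/xylenol orange as the 573 to 405 nm absorbance ratio. Arachidonic acid at 40 uM (final) was turned over for 30 min at room temperature by 150 nM human 12hLO, pH 7.0 Hepes buffer, after 15 min compound preincubation.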
Sfp PPTase inh: blocks B. subtilis Sfp PPTase activity; Q9F4F7; Biochemical Sfp PPTase activity, qHTS; 3.5% of 310,000 active; Potency, µM, usual class: inhibitors;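 also: the enzyme is Sfp with the accession as filed and its product quenches rhodamine fluorescence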
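Fluorescence-quenching assay with 15 nM Sfp, 5 uM rhodamine-CoA and 12.5 uM BHQ-2-labelled ybbR peptide in pH 7.6 Hepes/MgCl2 buffer. Enzyme was pre-incubated with compound for 15 min at room temperature. Rate was taken from the 30-min fluorescence change (525/598 nm).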
GRP78 ERSR act: ER stress response induction in glioma; U87-MG GRP78 promoter luciferase reporter, 16 h; Potency, µM, usual class: activators; 0.02% of 420,000 active; also: series mostly up to about 76 µM; nearly all actives have a fitted effect of over 35% in size
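Stably transfected U87-MG human glioma cells carrying a GRP78-based luminescent sensor were seeded at 1000 cells/well, pin-dosed with compounds and incubated 16 h. Luciferase reagent was then added, and end-point luminescence was read after 10 min at room temperature.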
VDR inh: inhibitors of human vitamin D receptor; P11473; 0.93% of 400,000 active; Potency, µM, actives largely listed as inhibitors; VDR-SRC2-3 peptide fluorescence polarization, 2 h
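Measured by FP: displacement of SRC2-3 coactivator peptide from VDR by library compounds, following a two-hour ambient incubation.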
Hits are given with their value; [ ] = remark or other dose. Calls follow the shape of the dose curve; as a rule, active = well fitted curve in the direction sought with a large enough effect; inconclusive = small, poorly fitted or top-dose-only effect, or another doubt; inactive = no such curve, though single readings can be large; an effect the other way counts as inactive or inconclusive.

Results for COc1ccc(CN2CCNC(=O)C2CC(=O)NCCc2nc(C)c(C)s2)cc1C (centres undefined) ?
G9a block: 45µM; ALOX12 inh: inactive; Sfp PPTase inh: inactive; GRP78 ERSR act: inactive; VDR inh: inactive

How did COc1cc(NC(=S)Nc2cccnc2)cc(OC)c1 do in these assays?
G9a block: 15.8µM; ALOX12 inh: inconclusive; Sfp PPTase inh: inconclusive; GRP78 ERSR act: inactive; VDR inh: inactive

Results for CCOc1ccccc1NC(=O)CSc1nccn1-c1ccc(Cl)cc1 ?
G9a block: 13µM; ALOX12 inh: inactive; GRP78 ERSR act: inactive; VDR inh: inactive

What do the screens show for `COC(=O)[C@@H]1Cc2c([nH]c3ccccc23)[C@H]2C[C@@H](NCCCn3ccnc3)C[C@@H](c3ccccc3)N21`?
ALOX12 inh: inactive

How did Cc1cc2oc(=O)c3c(c2cc1OCc1nn[nH]n1)CCCC3 do in these assays?
G9a block: 70.8µM; ALOX12 inh: inactive; Sfp PPTase inh: inactive; GRP78 ERSR act: inactive; VDR inh: inactive

Results for CC1Cc2ccccc2N1Cc1nc2scc(-c3cccs3)c2c(=O)[nH]1 (centres undefined) ?
G9a block: 44.7µM; ALOX12 inh: inconclusive; Sfp PPTase inh: inactive; GRP78 ERSR act: inactive; VDR inh: inactive

Results for CC(C)CNC(=O)c1nc(CC(=O)Nc2cccc3ncccc23)no1 ?
ALOX12 inh: inactive

Results for N#Cc1c(-c2ccccc2)cc(C2CC2)nc1SCC(=O)O ?
G9a block: 11µM; ALOX12 inh: inactive; Sfp PPTase inh: inactive; GRP78 ERSR act: inactive; VDR inh: inactive

What do the screens show for `CCCCNC(=O)CCC(=O)Nc1ccc2nc(N3CCN(C)CC3)cc(C)c2c1`?
G9a block: inactive; ALOX12 inh: inactive; Sfp PPTase inh: inactive; GRP78 ERSR act: inactive; VDR inh: inactive

How did COC(=O)c1n[nH]c2ccccc12 do in these assays?
G9a block: inactive; ALOX12 inh: inactive; Sfp PPTase inh: inactive; GRP78 ERSR act: inactive; VDR inh: inactive

What do the screens show for `O=C(OCCOCCO)c1ccccc1Nc1cccc(C(F)(F)F)c1`?
G9a block: inactive[5.15 µM]; Sfp PPTase inh: inactive; GRP78 ERSR act: inactive; VDR inh: inactive

How did COc1ccc(OC)c(C2CC(=O)N3CN(c4cccc(Cl)c4C)CSC3=C2C#N)c1 (centres undefined) do in these assays?
G9a block: 1.41µM; ALOX12 inh: 11.2µM; Sfp PPTase inh: 3.55µM; GRP78 ERSR act: inactive; VDR inh: 31.6µM

What do the screens show for `CC(Oc1cccc(Cl)c1)C(=O)Nc1ccccc1N1CCCC1` (centres undefined)?
G9a block: 50µM; ALOX12 inh: inactive; GRP78 ERSR act: inactive; VDR inh: inactive

Results for Cc1ccc2cc(C(c3nnnn3C3CCCC3)N(Cc3cccnc3)Cc3ccco3)c(=O)[nH]c2c1 (centres undefined) ?
G9a block: 20µM; ALOX12 inh: inactive; Sfp PPTase inh: 10µM; GRP78 ERSR act: inactive; VDR inh: inactive

Results for CCN(CC)CCN(C(=O)c1ccc2c(c1)OCCO2)c1nc2cc3c(cc2s1)OCO3 ?
G9a block: inactive; ALOX12 inh: inactive; Sfp PPTase inh: inactive; GRP78 ERSR act: inactive; VDR inh: inactive

Results for CC[C@@H](C)[C@H]1O[C@]2(CC[C@@H]1C)C[C@@H]1C[C@@H](C/C=C(\C)[C@@H](O[C@@H]3C[C@H](OC)[C@H](O[C@H]4C[C@H](OC)[C@@H](O)[C@H](C)O4)[C@H](C)O3)[C@@H](C)/C=C/C=C3\CO[C@@H]4[C@@H](O)C(C)=C[C@@H](C(=O)O1)[C@]34O)O2 ?
ALOX12 inh: inactive

How did C=CCNc1nc(C(=O)OCC(=O)Nc2cc(S(C)(=O)=O)ccc2Cl)cs1 do in these assays?
G9a block: 44.7µM; ALOX12 inh: inactive; GRP78 ERSR act: inactive; VDR inh: inactive

What do the screens show for `C/C(CCc1oc2ccccc2c1-c1ccc(C)o1)=N/O`?
G9a block: inconclusive; ALOX12 inh: inactive; Sfp PPTase inh: 28µM; GRP78 ERSR act: inactive; VDR inh: inactive

Results for Cc1c(C(=O)c2ccccc2)oc2ccc(N)cc12 ?
ALOX12 inh: inactive

How did O=C1c2cc(Cl)ccc2-c2c(O)cc(Cl)cc21 do in these assays?
ALOX12 inh: 35.5µM; GRP78 ERSR act: inactive; VDR inh: inactive

How did CC(C)NC(=S)NC(c1ccccc1)(c1ccccc1)c1ccccc1 do in these assays?
ALOX12 inh: 40µM; Sfp PPTase inh: inactive; GRP78 ERSR act: inactive; VDR inh: inconclusive

What do the screens show for `Cc1cc(NS(=O)(=O)c2ccccc2)cc(Cl)c1O`?
G9a block: 2.2µM; ALOX12 inh: inconclusive; Sfp PPTase inh: 79µM; GRP78 ERSR act: inactive; VDR inh: inactive

What do the screens show for `CCc1ccc(OC2=NS(=O)(=O)c3ccccc32)cc1`?
G9a block: inconclusive; ALOX12 inh: inactive; Sfp PPTase inh: inactive; GRP78 ERSR act: inactive; VDR inh: inactive

How did CCOc1ccc2nc(SCCNCCO)sc2c1 do in these assays?
ALOX12 inh: inactive

Results for COC(=O)c1ccccc1NC(=O)CC1Sc2ccccc2NC1=O (centres undefined) ?
ALOX12 inh: inactive

What do the screens show for `COc1ccc(CN(CC2CCC(C(=O)O)CC2)C(=S)Nc2cc(Cl)ccc2OC)cc1` (centres undefined)?
G9a block: inconclusive; ALOX12 inh: inconclusive; Sfp PPTase inh: 40µM; GRP78 ERSR act: inactive; VDR inh: inactive

Results for Cc1cc(CSCC(=O)Nc2ccc(C(F)(F)F)cc2)no1 ?
ALOX12 inh: inactive

How did COc1ccc(N2CCN(CC(=O)Nc3c(C)cc(C)cc3C)CC2)cc1 do in these assays?
G9a block: 40µM; ALOX12 inh: inconclusive; Sfp PPTase inh: inactive; GRP78 ERSR act: inactive; VDR inh: inactive

What do the screens show for `CCc1cc(C(=O)N/N=C/c2ccncc2)cs1`?
ALOX12 inh: inactive

What do the screens show for `Cc1ccc(/C=N/NC(=O)C2C(C=C(Cl)Cl)C2(C)C)cc1` (centres undefined)?
ALOX12 inh: inactive

How did Cc1cccc(Oc2cc(NC(=O)Cn3cnc([N+](=O)[O-])n3)cc([N+](=O)[O-])c2)c1 do in these assays?
G9a block: 14µM; ALOX12 inh: inconclusive; Sfp PPTase inh: inactive; GRP78 ERSR act: inactive; VDR inh: inactive

What do the screens show for `CCN(CC)c1ccc(S(=O)(=O)N2CCOCC2)cc1NC(=O)COC(=O)/C=C/c1ccc(C)o1`?
G9a block: 45µM; ALOX12 inh: inactive; GRP78 ERSR act: inactive; VDR inh: inactive

Results for CCc1ccccc1NC1=NCC(=O)N1Cc1ccc(OC)cc1 ?
G9a block: 45µM; ALOX12 inh: inconclusive; Sfp PPTase inh: inactive; GRP78 ERSR act: inactive; VDR inh: inactive

How did CN1CCN(c2ccc(NC(=O)c3ccc(-c4cccc([N+](=O)[O-])c4)o3)cc2)CC1 do in these assays?
G9a block: inconclusive; ALOX12 inh: inactive; Sfp PPTase inh: inactive; GRP78 ERSR act: inactive; VDR inh: inactive

Results for COc1ccc(Cl)cc1-c1n[nH]c(=S)o1 ?
G9a block: inconclusive; ALOX12 inh: inconclusive; Sfp PPTase inh: inactive; GRP78 ERSR act: inactive; VDR inh: inactive

How did CN1CCN(CC(O)COC(c2ccccc2)c2ccccc2)CC1 (centres undefined) do in these assays?
G9a block: inactive; ALOX12 inh: inactive; Sfp PPTase inh: inactive; GRP78 ERSR act: inactive; VDR inh: inactive

Results for CCOC(=O)CSc1nnc(-c2ccco2)n1-c1ccccc1 ?
G9a block: inconclusive; ALOX12 inh: inactive; Sfp PPTase inh: 35µM; GRP78 ERSR act: inactive; VDR inh: inactive

How did COc1ccc(-n2c(C)cc(/C=C/c3nc(O)c([N+](=O)[O-])c(=O)[nH]3)c2C)cc1 do in these assays?
G9a block: 28µM; ALOX12 inh: inconclusive; Sfp PPTase inh: inactive; GRP78 ERSR act: inactive; VDR inh: inactive
